This is an account of results in PubChem BioAssay (NCI).

Where “and” joins values, the source holds several entries; their conditions need not be identical. Equal values may be shown once. Compounds without any hit were thinned out: in the full panel of roughly 83,000, 20% have a hit.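 96-well plates, one dose, 48 hours. Percent growth reported; active if below 10.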 Calls of active or inactive are those of the source.

The subject of the assay is HL-60(TB) leukemia. Kind of assay: NCI-60 one-dose screen, 48 h (100 = growth as untreated, 0 = no growth, -100 = all killed). The note with it: 10 µM unless noted.
For `COc1ccc(OC)c(Nc2nc(-c3c(C)nc4sccn34)cs2)c1`, the growth is 67.9% (inactive).
As to `Cn1cc(-c2csc(-c3c[nH]c4ccc(Br)cc34)n2)c2cnccc21`, the growth is -56.6% (active).
On to `COc1cccc(C2=NN3C(C2)c2cc(Br)cc(OC)c2OC32CCN(Cc3ccccc3)CC2)c1` (stereo not given), for which the growth was 103% (inactive).
As to `Cn1c([N+](=O)[O-])cnc1/C=C1\Oc2ccc(Cl)cc2C1=O`, the growth was -2.57% (active).
The value for `CN(C)CCNc1nc2c3cc(Cl)ccc3nn2c2ccccc12` was 56.1% (inactive).
Consider `COc1cc2oc(-c3cccc(NC(=O)c4ccccc4)c3)cc(=O)c2c(OC)c1OC`, for which the growth was 60.5% (inactive).
With `CN(C)c1ccc(/C=C/c2ccnc3ccccc23)cc1N`, the growth was 43.5% (inactive).
In the case of `Cn1cc(-c2cc3c(Nc4ccc(CC(=O)Nc5cc(C(C)(C)C)on5)cc4)ncnc3[nH]2)cn1`, the growth is 6.63% (active) and -21.3% (active).
In the case of `Cc1c2c(cc3c1[nH]c1ccccc13)C=NCC2`, the growth was 93.3% (inactive).
For the compound `CCN(CC)CCCC(C)Nc1cnc(C(=O)Nc2cc(F)cc3cccnc23)cn1` (stereo not given), the growth was 85.5% (inactive) and 5.69% (active).
As for `CCN1C(=O)N(CC)C2C1NN=c1s/c(=C\c3cccc([N+](=O)[O-])c3)c(=O)n12` (stereo not given), the growth was -37.1% (active).
For `S=C1CCSC(=S)N1CCCN1C(=S)CCSC1=S`, the growth was 36.5% (inactive).
Regarding `Nc1nc(Nc2cc(Cl)cc(Cl)c2)nn1S(=O)(=O)c1ccc2ccccc2c1`, the growth was 88.6% (inactive).
In the case of `CC(C)(C)OC(=O)N1CCc2c(sc3ncnc(N/N=C/c4cccc(Br)c4)c23)C1`, the growth is 71.8% (inactive).
In the case of `Cc1cc(=O)[nH]c(N=Nc2c(O)[nH]c3ccccc23)n1`, the growth is 79.8% (inactive).
Regarding `N#Cc1cccc(NC(=O)c2oc3ccccc3c2-c2cnn(-c3ccccc3)c2)c1`, the growth was -22.2% [50 µM] (active).
Take `CSc1nc2sc3cc(Cl)ccc3n2c(=N)c1C#N`: the growth was 121% (inactive).
Consider `COc1ccc(N2CCC(=O)NC2=S)cc1`, for which the growth is 101% (inactive).
As for `C=CCc1nc2ccccc2s1`, the growth was 105% (inactive).
For `Cc1ccc(Sc2oc(-c3ccc(C)cc3)nc2[P+](c2ccccc2)(c2ccccc2)c2ccccc2)cc1`, the growth is -45% (active).
Consider `Cc1ccc(=O)[nH]n1`, for which the growth is 99.9% (inactive) and 102% (inactive).
The value for `COc1ccc(C(=O)COc2ccc(/C=C3\Oc4ccccc4C3=O)cc2)cc1` was 76% (inactive).
In the case of `CCC(=O)Oc1ccc(/C(=C(/C)Cc2cccc(OC)c2)c2ccc(OCCN(C)C)cc2)cc1`, the growth is 91.3% (inactive).
`CCCOc1cc2ccccc2cc1C(=O)Nc1nc(NC)c2c(ccc3nccc32)[nH]1`: the growth was -55.2% (active).
In the case of `CC/C(=C(\c1ccccc1)c1ccc(OCCNC)cc1)c1ccccc1` it was 6.56% (active); in that of `CN1CCN(C2CCN(C(=O)Nc3cc(Oc4ccc(NC(=O)C5(C(=O)Nc6ccc(F)cc6)CC5)c(F)c4)ccn3)CC2)CC1`, -44.7% (active) and 121% (inactive); in that of `O=CN1CCCCC1`, 97% (inactive).
The value for `Nc1ccccc1SC1CC(=O)N(c2cccc3ccccc23)C1=O` (stereo not given) was 97% (inactive); that for `CN(CCc1ccccn1)c1ccccc1` was 34.4% (inactive).
For the compound `N#Cc1c2c(nn(-c3ccccc3)c1=O)C(O)=C([N+](=O)[O-])C(c1ccccc1)C2` (stereo not given), the growth was 58.5% (inactive).
The value for `O=C1Nc2ccccc2/C1=C\c1c(-c2ccc(F)cc2)nc2ccccn12` was 70.3% (inactive); that for `CCOc1ccc(NC(=O)CSc2oc(-c3ccccc3)nc2S(=O)(=O)c2ccc(F)cc2)cc1` was 65.2% (inactive); that for `COc1nccc2cc3c(=O)n4c(cc5ccccc54)c(=O)n3c12` was 93.5% (inactive).
Take `O=[N+]([O-])c1ccc(C2N(Cc3ccc(Cl)cc3)CCN2Cc2ccc(Cl)cc2)cc1`: the growth was 86.9% (inactive).
Consider `CN(C)c1ccc2nc3ccc(=[N+](C)C)cc-3sc2c1`, for which the growth is 0.249% (active) and -38.6% (active) and 19.8% (inactive).
As for `O=C(/C=C/C=C/c1ccc2c(c1)OCO2)N/N=C\c1ccc(O)cc1O`, the growth was -0.489% (active).
In the case of `O=C(O)c1ccc[n+](CC(=O)N2CCN(c3cc4c(cc3F)c(=O)c(C(=O)O)cn4C3CC3)CC2)c1` it was 97.6% (inactive).
On to `C#CC(C)(O)c1ccc(Cl)cc1` (stereo not given), for which the growth is 109% (inactive).
As for `O=C1NC(=O)C(CC(=O)n2c(-c3ccccc3)nc3ccccc32)C(=O)N1`, the growth is 106% (inactive).
As for `O=C(/C=C/C=C/c1ccc2c(c1)OCO2)N1CCCCC1`, the growth was 100% (inactive) and 93.4% (inactive).
